# Screens: PubChem BioAssay, National Center for Advancing Translational Sciences (NCATS)
# The list is not random: actives were taken first. Their share in the collection is about 9.3%.
# NPC1 prom act: activators of NPC1 promoter; AID 485313; 2.4% of 320,000 active; Potency, µM (highest dose often 9.22 µM), for inactives: at the top dose activation, most hits filed as activators; Huh7 NPC1 promoter luciferase reporter, 24 h; note: % of control where 0% means no effect; nearly all actives have a fitted effect of over 60% in size
#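 Stably transfected Huh7 (NPC1 promoter→luciferase), 1500 cells/well in Opti-MEM + 10% FBS, 2 h settle, then compound 24 h at 37 °C. Luminescence after 10 min with Amplite reagent.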
# SMN2 splice up: increases expression of the SMN2 splice variant | HEK293 SMN2-luciferase splicing reporter, luminescence, 30-36 h | Potency, µM (highest dose often 46.1 µM), without a hit: at the highest dose activity change, positive = activation, hits mostly activators | 2.8% of 210,000 active; note: % of control where 0% means no effect; nearly all actives have a fitted effect of over 55% in size
#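 HEK293 cells carry an SMN2 […]–luciferase reporter in which exon 7 inclusion puts luciferase in frame. Cells were plated 10-12 h before compound addition, then incubated 30-36 h at 37C. ONE-Glo luminescence was read; sodium butyrate at 4.5 mM final served as control.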
# FLuc counter: inhibits or activates purified firefly luciferase, miR-21 counter-screen | 6.9% of 360,000 active | purified FLuc, Km substrates, luminescence inhibition | Potency, µM (highest dose often 57.5 µM), for the others: at the highest dose activity change, negative = inhibition, actives largely listed as inhibitors | AID 588342;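 note: plate controls were vehicle for no effect and reference inhibitor for full effect; nearly all actives have a fitted effect of over 55% in size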
# Target sequence (P08659 whole entry, looked up): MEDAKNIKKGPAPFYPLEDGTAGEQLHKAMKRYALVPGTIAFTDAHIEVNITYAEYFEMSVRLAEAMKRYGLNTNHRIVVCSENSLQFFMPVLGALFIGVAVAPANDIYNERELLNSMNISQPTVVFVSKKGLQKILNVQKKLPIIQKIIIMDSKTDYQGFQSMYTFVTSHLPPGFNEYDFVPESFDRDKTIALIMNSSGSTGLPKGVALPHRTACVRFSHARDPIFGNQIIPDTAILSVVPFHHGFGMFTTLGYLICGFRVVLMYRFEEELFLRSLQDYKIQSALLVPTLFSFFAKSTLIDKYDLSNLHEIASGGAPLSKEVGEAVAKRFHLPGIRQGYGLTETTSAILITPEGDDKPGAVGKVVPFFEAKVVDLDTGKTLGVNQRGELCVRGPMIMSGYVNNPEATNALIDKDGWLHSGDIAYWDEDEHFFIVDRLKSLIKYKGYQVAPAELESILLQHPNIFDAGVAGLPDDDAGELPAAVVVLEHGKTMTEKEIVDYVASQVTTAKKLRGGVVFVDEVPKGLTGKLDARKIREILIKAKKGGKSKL
#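 Purified P. pyralis luciferase (10nM final) with 10uM D-luciferin and 10uM ATP (Km levels) in 50mM Tris acetate pH 7.5, 10mM Mg acetate, 0.01% Tween-20, 0.05% BSA; qHTS 6-point titration, ~60 µM downward; luminescence read.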
# ELG1 repair inh: ELG1-dependent DNA repair inhibition; HEK293T ELG1-luciferase reporter, luminescence, 16 h; DNA damage induced by 5-fluorouridine; Potency, µM (series often up to 46.1 µM), for inactives: top-dose activity change, negative = inhibition, most hits filed as inhibitors; 2.3% of 330,000 active; AID 504467; note: % is set by controls: 0 for no effect and ±100 for the full control effect; nearly all actives have a fitted effect of over 55% in size
#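 In this reporter screen, reduction of luminescence relative to DMSO vehicle indicated activity. Compounds and 5-fluorouridine were added together to 2,000 cells per well, incubated for 16 hr at 37 °C, then developed with ONE-Glo.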
# Rab9 promoter act: Rab9 promoter activation | Potency, µM (titrated, usually from 9.22 µM), without a hit: at the top dose activation, negative = inhibition, actives largely listed as activators | AID 485297 | 2.8% of 320,000 active | Huh7 Rab9 promoter-luciferase reporter, luminescence, 24 h; note: % of control where 0% means no effect; nearly all actives have a fitted effect of over 60% in size
#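 Rab9 promoter-driven luciferase in stably transfected Huh7 cells; 1500 cells/well rested 2 h, exposed to compound in DMSO for 24 h at 37 °C, 5% CO2. Luminescence read 10 min after adding luciferase reagent at ambient temperature.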
# ELG1 genotox: induces genotoxicity in HEK293T cells with luciferase-tagged ELG1. 1.3% of 330,000 active. Potency, µM (doses to about 46 µM), for inactives: top-dose activity change, positive = activation, most hits filed as activators. HEK293T ELG1-luciferase reporter, luminescence, 16 h; note: % of control where 0% means no effect; nearly all actives have a fitted effect of over 60% in size
#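 ELG1-luciferase HEK293T cells, 2,000/well; compound pinned in; 16 hr, 37 °C, 5% CO2; ONE-Glo, 30 min RT; luminescence on CCD imager.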
# Numbers without * were called inactive; ? = inconclusive; . = no result shown; ! = not active in a repeat; [ ] = another dose, or the depositor's remark. Calls come from the whole dose curve; as a rule, active = well fitted curve in the direction sought with a large enough effect; inconclusive = small, poorly fitted or top-dose-only effect, or another doubt; inactive = no such curve, though single readings can be large; an effect the other way counts as inactive or inconclusive. Potency is the fitted concentration of half-maximal effect.
SMILES,NPC1 prom act,SMN2 splice up,FLuc counter,ELG1 repair inh,Rab9 promoter act,ELG1 genotox
CCN1CCN(C(=O)c2ccc(CSc3ccc(C)cc3)cc2)CC1,0.8%,-43.3%,-11.1%,-2.0%,-5.6%,-8.0%
Cc1cc(C(=O)N2CCN(Cc3ccccc3)CC2)ccc1[N+](=O)[O-],4.4%,.,-1.5%,-16.1%,-0.7%,-7.2%
O=C(/C=C/Nc1ccc(S(=O)(=O)Nc2ncccn2)cc1)c1cccs1,-1.9%,.,-13.3%,0.3%,5.5%,3.6%
CCOc1cccc(C(=O)Nc2ccc3oc(Cc4ccc(Cl)cc4)nc3c2)c1,0.6%,-78.6%,-9.6%,18.4µM*,-15.2%,-7.9%
COc1cccc2c(Cl)c(CC=C(Cl)Cl)c(C)nc12,-2.5%,.,-12.5%,-1.1%,-9.5%,-7.3%
c1ccc(-c2csc(Nc3nc(N4CCOCC4)nc(N4CCOCC4)n3)n2)cc1,-5.0%,-13.8%,3.3%,5.8µM*,-9.0%,0.9%
N/C(=N\OC(=O)c1cccc(Cl)c1)c1ccncc1,16.6%,.,19µM*,?,23.1%,?
C/C(=N\NC(=O)COc1ccc(C(C)(C)C)cc1)c1ccccc1,-3.4%,-13.9%,10.7µM*,-10.2%,-1.1%,2.0%
O=C(Nc1ccc(S(=O)(=O)N2CCCC2)cc1)c1cccs1,-4.9%,.,0.4%,6.5%,12.1%,-4.4%
CC1(C)CC(=O)C(N=Nc2ccc3ncsc3c2)=C(O)C1,.,7.9%,19µM*,.,.,.
O=C(Nc1ccc(Br)cc1)N1CCc2ccccc2C1,2.82µM*,.,10.7µM*,?,2.82µM*,?
O=C(Nc1nc2c(Cl)ccc(Cl)c2s1)C1CC1,1.5%,.,-0.5%,?,9.0%,-4.7%
CC(=O)NCCCc1nc2ccccc2n1Cc1cc(C)ccc1C,1.9%,-9.5%,-0.3%,-10.2%,-2.1%,4.5%
O=C(c1ccco1)N1CCN(c2nc(C(F)(F)F)nc3c2nnn3Cc2ccccc2)CC1,-8.6%,-84.4%,0.2%,?,-5.7%,-7.5%
O=C(c1cc(-c2ccc(Cl)cc2Cl)on1)N1CCN(C(=O)c2ccco2)CC1,2.5%,-33.4%,30.1µM*,?,3.3%,-0.4%
O=C(/C=C/Nc1ccc(F)c(F)c1)c1cccs1,3.16µM*,.,0.953µM*,?,2.51µM*,?
CCCN1C/C(=C/c2ccc3c(c2)OCO3)C(=O)/C(=C/c2ccc3c(c2)OCO3)C1,-10.9%,-72.6%,-1.3%,23.1µM*,-24.8%,-18.7%
c1ccc2c(c1)[nH]c1c(N3CCOCC3)ncnc12,0.5%,-46.1%,0.1%,?,0.8%,-5.0%
CC(C)(C)NC(=O)C1N(c2cccnc2)C(=O)C2C(C(=O)Nc3ccccc3)C3(C)C=CC21O3 (centres undefined),-2.6%,2.3%,-0.7%,4.3%,-3.1%,-0.1%
COc1ccc(/C=C2/CCOC2=O)cc1,5.6%,-2.7%,-18.0%,?,-3.3%,1.9%
CCC(COC)Oc1cc(NCc2ccccc2)c2ncn(C(C)C)c2c1 (centres undefined),10.8%,.,0.6%,18.3µM*,0.9%,-13.8%
O=C(/C=C/c1ccccc1Cl)Nc1ccc(Cl)cn1,?,.,-6.0%,?,1.12µM*,?
Cc1ccc(SCc2cc(=O)[nH]c(N3CCN(Cc4ccc5c(c4)OCO5)CC3)n2)cc1,0.2%,-25.6%,1.0%[2.3 µM],-1.3%,-1.4%,-1.6%
C1CCCC(NC2=NCCO2)CCC1,-0.8%,.,-2.1%,-3.7%,1.9%,-1.8%
COc1ccc(C(=O)NCCNc2ccccc2[N+](=O)[O-])cc1,1.58µM*,11.2µM*,4.78µM*,?,0.631µM*,11.6µM*
SMILES,NPC1 prom act,SMN2 splice up,FLuc counter,ELG1 repair inh,Rab9 promoter act,ELG1 genotox
CCc1ccc2oc(C(=O)Nc3nc(-c4ccc(F)cc4)ns3)c(C)c2c1,.,6.4%,6.75µM*,.,.,.
COc1cc2c(C(=O)Nc3ccc4c(c3)OCO4)cn(CC(C)C)c(=O)c2cc1OC,-2.9%,8.8%,-1.5%,9.2µM*,-4.8%,-7.3%
COc1ccc(CCNC(=O)CN2C(=O)COc3ccc(S(=O)(=O)N4CCCCCC4)cc32)cc1OC,.,12.3%,-1.7%,.,.,.
COC(=O)C1CCN(C(=O)Cc2ccc(C)cc2)CC1,7.5%,3.8%,-0.2%,?,0.2%,1.9%
O=S1(=O)c2cccc3cccc(c23)N1Cc1nnc(-c2ccccc2Br)o1,2.9%,-45.2%,-0.7%,23.1µM*,2.6%,-2.2%
COc1ccc(NC(=O)Cn2c(=O)n(-c3ccc(C)c(C)c3)c(=O)c3c4c(sc32)CCCCC4)cc1Cl,.,0.8%,-0.9%,.,.,.
O=C(OC1CCOC1=O)c1cc(-c2ccccc2)nc2ccccc12 (centres undefined),-2.9%,5.9%,?,?,-4.0%,-2.7%
N#CC(Cc1ccc(OC(F)F)cc1)c1nc2ccccc2[nH]1 (centres undefined),?,?,8.49µM*,?,?,?
COc1cc(NC(=S)NC(=O)c2ccccc2C)ccc1NC(=O)c1cccs1,0.4%,-0.8%,-0.6%,13µM*,-3.5%,-1.0%
CCN(Cc1ccccc1)C(=O)Cn1c(=O)n(-c2ccc(OC)cc2OC)c(=O)c2c(C)c(C)sc21,-9.3%,-15.7%,-9.7%,?,1.4%,11.1%
Cc1cc(C)n(S(=O)(=O)c2cc(C)c(C)cc2C)n1,-0.1%,-31.4%,-1.7%,-4.3%,-5.9%,13.5%
CC(=O)c1cccc(NS(=O)(=O)c2ccc(N/C=C/C(=O)c3ccc(F)cc3)cc2)c1,-8.9%,-99.2%,5.2%,?,-21.9%,2.1%
Cc1c(-c2ncn[nH]2)sc(C#N)c1-c1ccccc1,7.9%,-17.7%,19µM*,-2.7%,-3.3%,1.9%
CC(C)N1CCC2(CC1)N=C(c1ccc3c(c1)OCO3)CC(c1cc(Cl)ccc1O)N2 (centres undefined),-4.2%,-23.4%,16.9µM*,-21.5%,-1.2%,-15.7%
CCc1ccc(OCc2ccc(C(=O)OC)o2)cc1,?,.,16.9µM*,?,?,?
O=C(O)c1cccc(Nc2ncnc3sccc23)c1,28.5%,4.3%,7.57µM*,26.5%,14.8%,-0.5%
Nc1ccc(Nc2ccc([N+](=O)[O-])cc2[N+](=O)[O-])cc1,-1.6%,-2.6%,-13.4%,-1.2%,1.7%,-1.4%
